Data published in PubChem BioAssay AID1852 (Sanford-Burnham Center for Chemical Genomics, 2009).
In all, about 2,500 compounds went through this assay and about 1,100 (44%) were called active. So high a share suggests a set chosen from earlier hits. Some of the results follow. A number with no mark means an inactive call.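 How the source made its calls: active means inhibition above 50% at 4 µM in the single-point screen; inactive means inhibition of 50% or less.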

Assay: blockers of TNF-a NF-kB luciferase induction – cell-based, HEK293T NF-kB-Luc, luminescence, selectivity assay for NOD1/NOD2 signaling inhibitor project, primary screen (AID 1852)
Conditions: TNF-a induced, 14 h, at 4 µM, stronger effect = higher value

| Compound | inhibition |
| --- | --- |
| O=[N+]([O-])c1cccc(S(=O)(=O)NCc2ccncc2)c1 | 42.3% |
| NC(=S)n1[nH]c(-c2ccc([N+](=O)[O-])cc2)c(N=Nc2cccc(Cl)c2)c1=O | 86.9% (active) |
| N#C/C(=N\Nc1cccc(C(F)(F)F)c1)C(=O)c1csc(-c2cccnc2)n1 | 80.5% (active) |
| CCc1ccc(-c2nc(CSCC(=O)N3CCN(c4ccccn4)CC3)c(C)o2)cc1 | 73.1% (active) |
| CC(C)(C)C(=O)/C(=C/c1ccc(Cl)cc1)n1cncn1 | 73.3% (active) |
| Cc1nc([N+](=O)[O-])c(Br)n1CC(=O)c1ccc2ccccc2c1 | 25.6% |
| COC(=O)N1C(=O)[C@](CC(C)C)(c2ccccc2)N1C(=O)OC | 45.2% |
| CCS(=O)(=O)c1ccc2oc(SCC(=O)NCc3ccccc3)nc2c1 | 36.5% |
| CCn1nc(C)c(CNC(=O)c2ccc(OC3CCN(Cc4ccccn4)CC3)cc2)c1C | 50.2% (active) |
| CN(Cc1ccccc1)C(=S)NC(=O)c1ccc(-c2ccccc2)cc1 | 105% (active) |
| Cc1c(O)ccc(/C=N/Nc2nc(-c3cccnc3)nc3ccccc23)c1O | -60% |
| COc1ccc(OC)c(Nc2nc(N)nc(CCl)n2)c1 | 54.9% (active) |
| CCOC(=O)N1CCN(C(=O)c2ccc(Cn3c(=S)[nH]c4cc5c(cc4c3=O)OCO5)cc2)CC1 | 55.2% (active) |
| CN(C)CC(CCC(CN(C)C)C(=O)c1ccccc1)C(=O)c1ccccc1 (stereo unspecified) | 102% (active) |
| CS(=O)(=O)c1ccc2nc(NC(=O)CCS(=O)(=O)c3ccccc3)sc2c1 | 36.3% |
| Cc1c(C(=O)N/N=C/c2ccoc2)cccc1[N+](=O)[O-] | -12.6% |
| Cc1noc2ncnc(Oc3ccc(Cl)cc3Cl)c12 | -0.2% |
| O=[N+]([O-])c1ccc(/C=N/NC(=S)Nc2ccc(Cl)cc2Cl)s1 | 31.8% |
| Cn1cc(S(=O)(=O)N2CCc3ccccc32)cc1C(=O)Nc1ccc(Cl)cc1 | 24.7% |

| Compound | inhibition |
| --- | --- |
| Cc1ccc2c(C)ccc(O)c2n1 | -70.6% |
| Cc1nc([N+](=O)[O-])c(Sc2nc3ccc([N+](=O)[O-])cc3[nH]2)n1Cc1ccccc1 | 38% |
| Cc1cccc(Nc2nc(N)nc(CCl)n2)c1C | 18.1% |
| Cc1ccc(C)c(N2CCN(C(=O)CCS(=O)(=O)c3ccc4c(c3)NC(=O)C(C)S4)CC2)c1 (stereo unspecified) | 74.4% (active) |
| O=C(Nc1nnc(SCc2c(Cl)cccc2Cl)s1)c1cccc([N+](=O)[O-])c1 | 83.1% (active) |
| CCCN(CCC)c1ncnc2nc[nH]c12 | 83.4% (active) |
| c1ccc2c(c1)oc1c(Nc3ccc(CN4CCOCC4)cc3)ncnc12 | 4.6% |
| O=C(Nc1ccc2nn(-c3ccccc3)nc2c1)c1ccc2c(c1)OCCO2 | 31.9% |
| COc1cc(NC(=O)c2ccccc2NS(=O)(=O)c2ccc(Cl)s2)cc(OC)c1 | 84.9% (active) |
| O=C(Nc1ccc(N2CCN(Cc3ccccc3F)CC2)cc1)c1ccc([N+](=O)[O-])o1 | 20% |
| CN(C(=O)/C=C/c1ccc([N+](=O)[O-])s1)c1ccccc1 | 37.1% |
| Cc1nc(Sc2nnnn2C)c2c3c(sc2n1)CCC3 | 25.5% |
| Cc1cc(C)nc(SC2=CS(=O)(=O)c3ccccc32)n1 | 14.1% |
| Cc1csc(NC(=O)c2cc([N+](=O)[O-])cc([N+](=O)[O-])c2)n1 | -6.5% |
| COc1cc(CNc2ccc3[nH]c(=O)[nH]c3c2)cc(Br)c1OCc1ccccc1F | 61% (active) |
| Cc1ccc(-c2onc3ccc(C(=O)/C=C/N(C)C)cc23)cc1 | 14.5% |
| COc1ccc(-n2nnnc2S(=O)(=O)CC(=O)N2CCCCC2)cc1 | 102% (active) |
| COc1ccc(C)cc1NC(=O)CSc1ccc(-c2ccco2)nn1 | -4.4% |
| O=C(Nc1ccc(CN2CCOCC2)cc1)c1ccc(-c2ccc(Cl)cc2Cl)o1 | 44.2% |

| Compound | inhibition |
| --- | --- |
| CCCCn1c(SCC(=O)Nc2nnc(C(C)C)s2)nc2c1c(=O)n(C)c(=O)n2C | 54.3% (active) |
| COC(=O)c1sccc1NC(=O)CSc1ccccc1NS(=O)(=O)c1cc(Cl)ccc1Cl | 39% |
| COc1cccc(-n2c(CN3CCN(c4ccccc4)CC3)nc3ccc([N+](=O)[O-])cc3c2=O)c1 | -0.2% |
| O=C(Nc1nc(-c2cccs2)cs1)c1ccc(S(=O)(=O)N2CCCC2)cc1 | 83.9% (active) |
| O=C(CN1CCN(CCC(=O)Nc2ccccc2F)CC1)Nc1ccc(Cl)cc1 | 2% |
| COc1ccc(NC(=O)c2ccc(-c3ccccc3)cc2)cc1NS(=O)(=O)c1ccc(F)cc1 | 59.9% (active) |
| Nc1ncnc(N2CCc3ccccc32)c1[N+](=O)[O-] | 99.8% (active) |
| COc1ccc(OC)c(CCNC(=O)C(C)n2nc(C)c3c(C)n(-c4ccc(C)cc4)nc3c2=O)c1 (stereo unspecified) | 49.3% |
| Cc1[nH]n(-c2ccccc2)c(=O)c1/C=N/NC(=O)c1cccc([N+](=O)[O-])c1 | 76.8% (active) |
| CCCOc1cccc(-c2cc(C(=O)N/N=C/c3ccccn3)c3ccccc3n2)c1 | 102% (active) |
| O=C(c1ccccc1)c1ccc2nc(-c3ccc(NC(=O)c4ccccc4Br)cc3)[nH]c2c1 | 11.7% |
| O=c1c2cc(Br)ccc2nc(-c2cccc(C(F)(F)F)c2)n1O | 65% (active) |
| CN(C(=O)COc1ccccc1C(=O)NCCOc1ccccc1)c1ccccc1 | 17.7% |
| CCCCc1c(C)c(C#N)c2[nH]c3ccccc3n2c1=O | 44.9% |
| COc1ccccc1CNS(=O)(=O)c1ccc2c(c1)N(C(C)=O)CC(C)S2 (stereo unspecified) | 35.3% |
| O=C(c1cnn(C(=O)c2ccc(O)cc2)c1)c1ccccc1O | 9.9% |
| O=C(CCl)Nc1ccccc1C(=O)NCc1ccccc1 | -4% |
| Cn1c(/C=C/c2ccc(Br)cc2)c([N+](=O)[O-])c(=O)n(C)c1=O | -12.1% |
